The results in this text go back to PubChem BioAssay (NCATS).

For test [1], the target named is Guanine nucleotide-binding protein G(i) subunit alpha-1 (Homo sapiens) (UniProt P63096). The test is described as follows: qHTS Assay for Inhibitors of RGS12 GoLoco Motif Activity (Green Fluorophore) (AID 879).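 Also: 0% = labeled peptide with Gαi1 and full inhibition = labeled peptide alone without protein; negative values mean loss of peptide binding seen as reduced polarization.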 A digest of the protocol: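 Fluorescence polarization assay: 50 nM Gαi1 with 10 nM FITC-labeled RGS12 GoLoco peptide in 10 mM Tris pH 7.5, 150 mM NaCl, 0.1 mM GDP, 0.05% NP40, 10 min at room temperature with compound.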
Guanine nucleotide-binding protein G(i) subunit alpha-1 (Homo sapiens), sequence (P63096 whole entry, looked up): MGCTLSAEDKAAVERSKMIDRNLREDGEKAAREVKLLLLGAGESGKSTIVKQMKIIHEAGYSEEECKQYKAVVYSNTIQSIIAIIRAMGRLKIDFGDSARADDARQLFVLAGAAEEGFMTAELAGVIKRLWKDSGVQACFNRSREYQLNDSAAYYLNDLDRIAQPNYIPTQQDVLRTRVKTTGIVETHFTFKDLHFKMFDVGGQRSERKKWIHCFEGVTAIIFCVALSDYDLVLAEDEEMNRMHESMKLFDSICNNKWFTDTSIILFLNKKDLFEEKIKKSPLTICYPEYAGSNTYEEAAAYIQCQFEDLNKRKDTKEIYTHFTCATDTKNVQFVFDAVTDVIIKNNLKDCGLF
Background: Quantitative high-throughput screening tests each substance at several concentrations.

Test [2] can be described thus: qHTS Assay for Identification of Small Molecule Antagonists for NFkB Signaling Pathway (AID 895; active = well fitted inhibition curve with a large enough effect in the signal ratio, with a control signal flat, not every such curve was filed as active; the % refers to the signal ratio; also: potency is read from the fitted curve at half-maximal effect). A digest of the protocol: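 Beta-lactamase reporter read-out (460 and 530 nm emission ratio, 405 nm excitation, 2 hrs substrate loading RT) after 5 hr stimulation with 10 pM TNF alpha in compound-treated NFkB-bla ME-180 cells in low-serum medium.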
The nature of test [3]: qHTS Assay for Identification of Small Molecule Agonists for Thrombopoietin (TPO) Signaling Pathway (AID 917). Also: % is scaled to controls: 0 for no effect and ±100 for the full control effect. In short, it runs like this:
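We measured Glycoprotein IIb promoter–luciferase output in IL-3-starved Ba/F3 murine cells expressing the human TPO receptor after 24 hrs at 37 C with compounds and 26 pM TPO.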

In test [4] the target is Muscarinic acetylcholine receptor M1 (Rattus norvegicus) (UniProt P08482). The test is described as follows: qHTS Assay for Antagonists of Acetylcholine Muscarinic M1 Receptor: Kinetic Measurement of Intracellular Calcium Response (AID 943). Also: nearly all actives have a fitted effect of over 75% in size. Also: potency is read from the fitted curve at half-maximal effect. A digest of the protocol:
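CHO cells expressing rat M1 receptor, Fluo-4 loaded, preincubated 10 min with compound, then stimulated with EC80 carbachol (100 nM final). Kinetic calcium fluorescence over 4 min; response taken as peak over basal signal.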

The target is the same in test [5]. Nature of the test: qHTS Assay for Antagonists of Acetylcholine Muscarinic M1 Receptor: Measurement of IP-One Response (AID 944). Also: nearly all actives have a fitted effect of over 75% in size. Also: potency is read from the fitted curve at half-maximal effect. A digest of the protocol: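 CHO cells stably expressing rat M1, pretreated 10 min with compound, then stimulated 30 min with carbachol at EC80 (200 nM) in LiCl-containing buffer pH 7.4; IP1 accumulation read by HTRF competition (665/620 nm).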

For test [6], the target named is Cytochrome P450 2C19 (Homo sapiens) (UniProt P33261). The test is described as follows: qHTS Assay for Inhibitors and Substrates of Cytochrome P450 2C19 (AID 899). Also: nearly all actives have a fitted effect of over 60% in size. Also: potency is read from the fitted curve at half-maximal effect. A digest of the protocol: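 Reactions contain 5nM enzyme, 10uM Luciferin-H EGE (KM) and 50mM KPO4; compound preincubates 10 min at 37C, NADPH regeneration starts turnover for 60 min. Luminescence after detection reagent gives activity.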
Cytochrome P450 2C19 (Homo sapiens), sequence (P33261 whole entry, looked up): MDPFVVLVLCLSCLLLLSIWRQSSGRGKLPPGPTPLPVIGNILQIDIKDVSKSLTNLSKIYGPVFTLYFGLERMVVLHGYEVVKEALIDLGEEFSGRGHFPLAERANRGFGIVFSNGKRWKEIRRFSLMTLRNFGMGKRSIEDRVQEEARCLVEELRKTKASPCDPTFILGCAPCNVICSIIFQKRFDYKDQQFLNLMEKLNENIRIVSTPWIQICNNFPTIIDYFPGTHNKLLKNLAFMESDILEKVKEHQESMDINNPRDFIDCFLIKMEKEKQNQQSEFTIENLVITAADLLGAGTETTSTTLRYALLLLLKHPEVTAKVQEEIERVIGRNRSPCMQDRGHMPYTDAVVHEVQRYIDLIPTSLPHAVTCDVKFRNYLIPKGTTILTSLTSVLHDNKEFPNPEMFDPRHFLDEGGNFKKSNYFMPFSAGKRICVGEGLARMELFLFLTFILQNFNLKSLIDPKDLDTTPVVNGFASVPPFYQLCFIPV

The nature of test [7]: qHTS Assay for Identification of Small Molecule Agonists for Hypoxia Response Element Signaling Pathway (AID 914; active = well fitted activation curve with a large enough effect in the signal ratio, with a control signal flat, not every such curve was filed as active; the % refers to the signal ratio; also: % of control where 0% means no effect). The conditions noted are these: ME-180 (cervical carcinoma) HRE-bla reporter, beta-lactamase ratio, CoCl2, 17 h; activation: stronger effect = higher value. A digest of the protocol: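 A beta-lactamase reporter under hypoxia response element control in ME-180 cells served as the system. Compound titrations plus EC50 CoCl2 ran 17 h at 37 degrees Celsius; AC50 values were fitted from %Activity.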

Test [8] in a line: Confirmation and Secondary Assay for Modulators of Hemoglobin Beta Chain Splicing at IVS2 654 locus (AID 910).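 Also: HeLa cells stably carrying EGFP split by mutant beta-globin IVS2-654 intron; per-well total GFP intensity by laser scanning cytometry after 2-day treatment.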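 Also: potency is read from the fitted curve at half-maximal effect; potency of activators that raise GFP signal by restoring correct splicing.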 In short, it runs like this: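 Readout: per-well total peak green fluorescence (488 nm ex, 500–520 nm em) from objects 5–250 µm, reflecting correct splicing of an EGFP-654 reporter. Compounds were applied for 2 days at 37 °C to overnight-plated HeLa EGFP-654 cells; controls were DMSO and 500 nM IVS2-654 PNA.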

Test [9] is described as follows: Confirmation and Secondary Assay for Modulators of Hemoglobin Beta Chain Splicing at IVS2 705 locus (AID 930).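 Also: HeLa cells stably expressing the EGFP-705 splicing reporter; GFP fluorescence per well restored by corrected splicing of the IVS2-705 intron in EGFP; series mostly up to about 46 µM; % of control where 0% means no effect.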 A digest of the protocol:
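Fluorescence gain (488 nm laser, 500-520 nm PMT) reflects restored correct splicing of a mutant IVS2-705 intron inside EGFP in stably transfected HeLa cells after 2-day compound treatment.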

The target of test [10] is Cytochrome P450 3A4 (Homo sapiens) (UniProt P08684). Nature of the test: qHTS Assay for Activators of Cytochrome P450 3A4 (AID 885). Also: nearly all actives have a fitted effect of over 65% in size. Also: potency is read from the fitted curve at half-maximal effect. A digest of the protocol: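 Steps: enzyme/substrate mix dispensed; compound added, 10 min RT; NADPH regeneration solution added, 60 min RT; luciferin detection buffer stops reaction; 20 min later luminescence measured.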
Cytochrome P450 3A4 (Homo sapiens), sequence (P08684 whole entry, looked up): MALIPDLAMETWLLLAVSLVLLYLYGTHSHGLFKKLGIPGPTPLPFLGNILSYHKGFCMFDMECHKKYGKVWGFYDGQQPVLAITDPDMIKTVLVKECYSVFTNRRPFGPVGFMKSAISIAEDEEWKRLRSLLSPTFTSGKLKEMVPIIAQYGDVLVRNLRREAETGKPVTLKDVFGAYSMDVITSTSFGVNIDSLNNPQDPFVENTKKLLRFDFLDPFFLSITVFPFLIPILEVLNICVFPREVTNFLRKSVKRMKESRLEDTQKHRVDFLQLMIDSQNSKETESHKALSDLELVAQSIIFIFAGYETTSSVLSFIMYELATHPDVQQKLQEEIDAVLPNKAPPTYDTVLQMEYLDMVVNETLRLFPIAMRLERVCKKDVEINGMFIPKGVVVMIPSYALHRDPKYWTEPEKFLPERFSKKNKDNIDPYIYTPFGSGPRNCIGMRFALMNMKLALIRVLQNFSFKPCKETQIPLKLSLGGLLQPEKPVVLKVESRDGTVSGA
The target is the same in test [11]. The test is described as follows: qHTS Assay for Inhibitors and Substrates of Cytochrome P450 3A4 (AID 884). Also: series mostly up to about 57 µM; % is scaled to controls: 0 for no effect and ±100 for the full control effect; nearly all actives have a fitted effect of over 50% in size. A digest of the protocol:
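20 nM human CYP3A4 with 25 uM Luciferin-PPXE (at KM) in 200 mM KPO4, preincubated 10 min with compound; NADPH regeneration started a 60 min RT reaction. Luciferin detected by luminescence, normalized to 57 uM ketoconazole as full inhibition.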

In test [12] the target is Cytochrome P450 2D6 (Homo sapiens) (UniProt P10635). The test is described as follows: qHTS Assay for Inhibitors and Substrates of Cytochrome P450 2D6 (AID 891). Also: nearly all actives have a fitted effect of over 60% in size. Also: potency is read from the fitted curve at half-maximal effect. In short, it runs like this: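 Human CYP2D6 (5 nM) with 30 uM Luciferin-ME EGE (at Km) in 100 mM KPO4, compound preincubated 10 min, then NADPH regeneration system for 60 min at room temperature. Luciferin read by luminescence; normalized to 1.43 uM quinidine.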
Cytochrome P450 2D6 (Homo sapiens), sequence (P10635 whole entry, looked up): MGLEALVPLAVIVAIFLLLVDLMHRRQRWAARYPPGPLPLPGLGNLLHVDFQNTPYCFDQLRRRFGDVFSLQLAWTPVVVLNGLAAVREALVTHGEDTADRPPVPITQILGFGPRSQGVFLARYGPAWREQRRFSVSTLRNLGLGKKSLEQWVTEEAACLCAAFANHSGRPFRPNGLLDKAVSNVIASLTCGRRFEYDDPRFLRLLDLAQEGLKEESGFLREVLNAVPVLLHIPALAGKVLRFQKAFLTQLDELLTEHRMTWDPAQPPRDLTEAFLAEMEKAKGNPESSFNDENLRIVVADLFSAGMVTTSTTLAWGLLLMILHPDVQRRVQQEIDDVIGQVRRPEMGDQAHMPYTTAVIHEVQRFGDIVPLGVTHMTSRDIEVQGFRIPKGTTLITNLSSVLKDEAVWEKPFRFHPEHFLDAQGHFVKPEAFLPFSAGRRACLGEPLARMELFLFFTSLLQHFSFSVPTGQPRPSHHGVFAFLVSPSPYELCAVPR

Test [13] has as its target Cytochrome P450 2C9 (Homo sapiens) (UniProt P11712). Nature of the test: qHTS Assay for Inhibitors and Substrates of Cytochrome P450 2C9 (AID 883). Also: % is scaled to controls: 0 for no effect and ±100 for the full control effect; nearly all actives have a fitted effect of over 60% in size. A digest of the protocol:
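Turnover of Luciferin-H (100uM, KM) by 10nM human CYP2C9 was measured over 60 min at 37C with NADPH regeneration; inhibitors and some substrates reduce luminescence. Data normalized to sulphaphenazole 57uM.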

Values without a mark were called inactive. Records with an inconclusive call do not appear. The source made the active and inactive calls. Unless noted, calls follow the shape of the dose curve; as a rule, active = well fitted curve in the direction sought with a large enough effect; inconclusive = small, poorly fitted or top-dose-only effect, or another doubt; inactive = no such curve, though single readings can be large; an effect the other way counts as inactive or inconclusive.

Muscarinic acetylcholine receptor M1 (Rattus norvegicus), sequence (P08482 whole entry, looked up): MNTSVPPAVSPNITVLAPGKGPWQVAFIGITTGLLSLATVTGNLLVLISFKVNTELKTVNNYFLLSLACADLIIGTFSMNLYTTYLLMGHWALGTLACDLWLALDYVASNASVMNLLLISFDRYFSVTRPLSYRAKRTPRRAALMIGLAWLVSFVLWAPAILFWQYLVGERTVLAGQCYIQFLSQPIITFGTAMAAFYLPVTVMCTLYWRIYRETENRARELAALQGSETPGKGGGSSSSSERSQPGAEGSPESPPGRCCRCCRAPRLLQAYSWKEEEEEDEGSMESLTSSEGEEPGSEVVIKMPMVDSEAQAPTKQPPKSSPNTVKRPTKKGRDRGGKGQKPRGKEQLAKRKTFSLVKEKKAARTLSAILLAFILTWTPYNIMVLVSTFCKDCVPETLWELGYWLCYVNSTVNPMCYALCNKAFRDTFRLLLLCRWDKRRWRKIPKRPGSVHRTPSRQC
Cytochrome P450 2C9 (Homo sapiens), sequence (P11712 whole entry, looked up): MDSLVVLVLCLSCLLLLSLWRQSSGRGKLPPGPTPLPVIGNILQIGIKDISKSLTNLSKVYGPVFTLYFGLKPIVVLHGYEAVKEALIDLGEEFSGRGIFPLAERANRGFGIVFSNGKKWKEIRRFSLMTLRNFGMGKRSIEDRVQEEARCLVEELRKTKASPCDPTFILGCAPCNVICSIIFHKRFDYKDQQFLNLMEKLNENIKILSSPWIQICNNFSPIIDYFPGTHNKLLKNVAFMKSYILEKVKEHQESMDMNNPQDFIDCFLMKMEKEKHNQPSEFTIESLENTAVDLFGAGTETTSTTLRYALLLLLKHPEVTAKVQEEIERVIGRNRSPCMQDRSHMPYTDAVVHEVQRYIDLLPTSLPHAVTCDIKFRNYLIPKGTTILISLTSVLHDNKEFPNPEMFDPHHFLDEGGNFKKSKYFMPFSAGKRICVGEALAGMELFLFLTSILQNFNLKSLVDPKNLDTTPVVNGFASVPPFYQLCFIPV

Regarding `Cc1ccc2c(c1)C(N1CCN(C)CC1)=Nc1cccnc1N2`, the Potency entry in [1] and in test [3] was “inactive” each time. Further, the Potency in test [2] was 11200 nM (active); in [4], 35.5 nM (active); in test [5] it was 79.4 nM (active).
For `Cc1nc(N=Nc2ccc(S(=O)(=O)O)cc2S(=O)(=O)O)c(COP(=O)(O)O)c(C=O)c1O`, the Potency result in test [1], in test [2], in test [4] and in test [5] was “inactive” each time.
For the compound `Cn1ccnc1`, the Potency result in [1], in [6], in test [3], in [4] and in test [5] was “inactive” throughout.
For `C[N+](C)(C)CC=O`, the Potency result in [1], in test [2], in [3] and in test [5] was “inactive” each time.
Turning to `COc1ccc(C(=O)NCc2cccnc2)cc1C(=O)NCc1cccnc1`, the Potency result in test [1], in test [3], in test [4] and in test [5] was “inactive” each time.
Consider `N[C@@H](Cc1c[nH]c2ccccc12)C(=O)O`, for which the Potency result in test [1], in test [3], in test [4] and in test [5] was “inactive” each time.
As for `NC(N)=[N+]1CCc2ccccc2C1`, the Potency entry in test [1], in test [3] and in test [4] was “inactive” in each case.
Consider `CCCCCCC/C=C\CCCCCCCCC(=O)O`, for which the Potency entry in test [1], in test [3], in test [4] and in test [5] was “inactive” each time. Moreover, the activation in test [7] is -14%.
Regarding `CCCCCCCCCCCCCCSCC(=O)O`, the Potency entry in test [1], in test [2], in test [3] and in test [5] was “inactive” throughout.
On to `Cn1c(=O)c2[nH]c(-c3ccc(S(=O)(=O)O)cc3)nc2n(C)c1=O`, for which the Potency entry in [1], in test [6], in [3], in test [4] and in test [5] was “inactive” in each case.
With `Cc1cc2c(cc1Cl)N(C(=O)Nc1ccnc3ccccc13)CC2`, the Potency result in [1], in test [3], in test [4] and in test [5] was “inactive” each time.
With `O=c1[nH]c2ccccc2c2ccccc12`, the Potency result in [1] and in test [3] was “inactive” in each case.
With `O=c1[nH]c(=O)c2nc3ccccc3nc2[nH]1`, the Potency result in test [1], in test [6], in test [3], in test [4] and in [5] was “inactive” throughout.
As to `CCCn1c(=O)c2[nH]c(-c3ccc(S(=O)(=O)O)cc3)nc2n(CCC)c1=O`, the Potency result in test [1], in test [3], in [4] and in [5] was “inactive” throughout.
With `Nc1nc2[nH]c(=O)cnc2c(=O)[nH]1`, the Potency entry in test [1], in test [3], in test [4] and in [5] was “inactive” throughout.
In the case of `CCCC(=O)NCCc1c2n(c3ccc(OC)cc13)CCCc1ccccc1-2`, the Potency result in test [1], in test [2] and in test [5] was “inactive” in each case.
As to `COc1ccc(-c2ccc(N)[n+](CCCC(=O)O)n2)cc1`, the Potency result in [1], in test [2], in test [3], in test [4] and in test [5] was “inactive” each time.
For `NOCC(=O)O`, the Potency result in test [1], in test [2] and in test [4] was “inactive” in each case.
With `O=c1cc(-c2ccccc2)[nH]c2nc(Cl)ccc12`, the Potency entry in test [1], in test [6], in test [3], in [4] and in test [5] was “inactive” throughout.
For the compound `N=C(N)c1ccccc1`, the Potency entry in test [1], in [2], in [3], in test [4] and in [5] was “inactive” in each case.
With `CCN(c1nc(N)c(C(=O)N=C(N)N)nc1Cl)C(C)C`, the Potency entry in [1], in [2] and in [5] was “inactive” each time.
On to `CC(N)=O`, for which the Potency entry in test [1], in test [3], in [4] and in test [5] was “inactive” each time.
Regarding `COc1cc(CNC(=O)CCCCCCC(C)C)ccc1O`, the Potency result in [1], in test [3], in test [4] and in [5] was “inactive” each time.
In the case of `NS(=O)(=O)c1cccc2c1c([N+](=O)[O-])cc1nc(O)c(O)nc12`, the Potency result in [1], in test [2], in test [3], in test [4] and in [5] was “inactive” each time.
Turning to `Nc1nc2ccc(Cl)cc2c2nc(-c3ccco3)nn12`, the Potency entry in test [1], in test [6], in test [4] and in [5] was “inactive” throughout.
Turning to `O=C(O)c1cc(=O)cc(C(=O)O)[nH]1`, the Potency entry in [1], in [3] and in test [5] was “inactive” throughout. Further, in [2], the Potency is 3550 nM (active).
For `CCC(=O)N1CCN(C(=O)c2ccccc2)CC1`, the Potency result in test [1], in test [2], in [3] and in test [4] was “inactive” each time.
For the compound `NCCCCN=C(N)N`, the Potency entry in [1], in [8], in [3], in [4] and in [5] was “inactive” each time. For the same compound, the result in test [9] was inactive.
For the compound `N#C/C(=C\c1ccc(O)c(O)c1)C(=O)NCCCNC(=O)/C(C#N)=C/c1ccc(O)c(O)c1`, the Potency entry in test [1], in test [3] and in test [4] was “inactive” throughout.
With `C#CCn1c(=O)c2c(ncn2C)n(C)c1=O`, the Potency result in [1], in test [2], in test [3], in [4] and in [5] was “inactive” in each case.
As for `O=C1Nc2ccc(I)cc2/C1=C/c1cc(Br)c(O)c(Br)c1`, the Potency entry in test [1], in test [3] and in [4] was “inactive” each time. In addition, in test [2], the Potency is 8910 nM (active).
As for `COc1ccccc1N1CCN(CCN(C(=O)c2ccc(F)cc2)c2ccccn2)CC1`, the Potency entry in [1], in [3] and in test [5] was “inactive” throughout.
`COc1ccc2c(c1)c(CC(=O)O)c(C)n2Cc1ccc(Cl)cc1`: the Potency entry in [10], in test [3], in test [4] and in test [5] was “inactive” in each case.
Take `OC[C@H]1O[C@@H](n2cnc3cncnc32)[C@H](O)[C@@H]1O`: the Potency in test [8] is 1260 nM (active). Besides, the compound was classed as inactive in test [9].
Consider `c1ccc(C(NCCNC(c2ccccc2)c2ccccc2)c2ccccc2)cc1`, for which the Potency entry in test [11] is “inactive”. Besides, in [10], the Potency was 5010 nM (active).
For the compound `O=C1OC(=O)C2C3CCC(O3)C12` (stereo unspecified), the Potency result in test [11] and in test [8] was “inactive” in each case. In test [9], the compound was classed as inactive.
For `CN(C)CCC(c1ccc(Br)cc1)c1ccccn1` (stereo unspecified), the Potency result in test [11] and in test [8] was “inactive” each time. For the same compound, the compound was classed as inactive in test [9].
Turning to `CSC(=N)N`, the Potency in test [12] is 50.1 nM (active); in [6] it was 631 nM (active). Besides, the Potency entry in test [2], in test [3], in test [4] and in [5] was “inactive” in each case.
In the case of `O=C(c1ccc2c(c1)OCCO2)N1CCCCC1`, the Potency result in [13], in test [12] and in test [6] was “inactive” each time.
In the case of `C[C@H](O)C(=O)C1=Nc2c(nc(N)[nH]c2=O)NC1`, the Potency entry in test [10], in test [3] and in test [5] was “inactive” in each case.
For `CCc1ccc2c(-c3cccc(Cl)c3)nc(=O)n(CC)c2n1`, in test [10], the Potency result was “inactive”.
For the compound `CN(C)CCCc1cc(C(=O)Nc2ccc(-c3ccncc3)cc2)ccc1O`, the Potency result in test [10] is “inactive”. Moreover, in test [12], the Potency is 5010 nM (active).
